# In ChEMBL document CHEMBL3433997, “St. Jude Leishmania screening dataset” (2016):
# Assays:
# Assay type in all cases: functional
# [1] = target: Solute carrier family 2, facilitated glucose transporter member 1 (Homo sapiens) (UniProt P11166); test: ST_JUDE_LEISH: Cytotoxicity at 2uM final concentration against transgenic Leishmania Mexicana promastigotes LmGLUT1 that are glucose transport deficient and complemented with the human glucose transporter GLUT1. Activity is measured by DNA content using SYBR green in vitro
# Sequence of Solute carrier family 2, facilitated glucose transporter member 1 (Homo sapiens) (P11166 whole entry): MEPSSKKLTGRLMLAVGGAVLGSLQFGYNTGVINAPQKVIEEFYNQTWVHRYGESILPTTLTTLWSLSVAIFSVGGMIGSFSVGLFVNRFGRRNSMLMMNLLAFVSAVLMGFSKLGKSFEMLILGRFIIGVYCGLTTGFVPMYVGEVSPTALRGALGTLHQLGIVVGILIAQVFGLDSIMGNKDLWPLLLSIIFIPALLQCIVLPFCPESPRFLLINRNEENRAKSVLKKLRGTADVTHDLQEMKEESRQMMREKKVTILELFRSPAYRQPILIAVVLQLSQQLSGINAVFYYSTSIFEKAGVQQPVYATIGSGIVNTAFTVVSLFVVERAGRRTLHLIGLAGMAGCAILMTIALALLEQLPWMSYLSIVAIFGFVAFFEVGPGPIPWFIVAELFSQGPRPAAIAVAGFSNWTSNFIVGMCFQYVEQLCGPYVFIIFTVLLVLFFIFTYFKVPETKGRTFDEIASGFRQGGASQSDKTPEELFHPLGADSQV
# [2] = target: Hexose transporter 1 (Plasmodium falciparum) (UniProt O97467); test: ST_JUDE_LEISH: Cytotoxicity at 2uM final concentration against transgenic Leishmania Mexicana promastigotes LmPfHT that are glucose transport deficient and complemented with the Plasmodium falciparum hexose transporter. Activity is measured by DNA content using SYBR green in vitro
# [3] = target: Glucose transporter (Leishmania mexicana) (UniProt O61059); test: ST_JUDE_LEISH: Cytotoxicity at 2uM final concentration against transgenic Leishmania Mexicana promastigotes LmGT2 that are glucose transport deficient and complemented with the L. Mexicana glucose transporter 2. Activity is measured by DNA content using SYBR green in vitro
SMILES,inhibition [1] [%],inhibition [2] [%],inhibition [3] [%]
CS(=O)(=O)Nc1ccc2[nH]cc(C3CCN(CC4CCC(NC(=O)/C=C/c5ccc(Cl)c(Cl)c5)CC4)CC3)c2n1 (stereo not drawn),3.3,1.84,0.21
COc1cc2nc(N3CCN(C(=O)c4c(Cl)nsc4-c4ccccc4Cl)CC3)nc(N)c2cc1OC,10.5,8.35,5.08
CC(=O)Nc1nc(C(=O)Nc2ccc(-c3cccc(-c4nc5cccc(C)c5[nH]4)c3)cc2)cs1,8.57,9.26,5.38
CC1(C)NC(N)=NC(=N)N1OCCSCc1cc(Cl)sc1Cl,6.6,7.38,2.82
Oc1ccc(Nc2nc(N3CCCC3)c3ccccc3n2)cc1,2.69,1.64,-0.61
Cc1cc(C)c2c(c1)C(=NO)CCN2,-1.86,1.76,-0.32
c1ccc(Oc2cccc(Nc3ccnc4ccccc34)c2)cc1,8.44,10.4,3.97
Cc1noc(-c2ccc(N3CCC(C(=O)N4CCN(C(C)C)CC4)CC3)cc2)n1,1.72,2.07,2
CN(CCCN(C)c1cc(NC(=O)c2ccc(F)cc2)ccn1)Cc1cccc(F)c1,5,5.98,4.86
COc1cc(NCCCCCNc2cc(Cl)nc3ccccc23)nc2ccccc12,1.24,2.23,2.29
O=c1cc(NCCCNCc2cc(F)cc(C(F)(F)F)c2)[nH]c2ccccc12,-0.27,-0.14,4.38
O=C(Nc1ccc(Cn2nc(Cl)c(N3CCCNCC3)cc2=O)cc1)Nc1ccc(-c2ccccc2)cc1,19.7,15.5,16.6
CCN(C(=O)CSc1cc(C)c2cc(C)cc(C)c2n1)C1CCS(=O)(=O)C1 (stereo not drawn),0.63,0.78,-0.42
Cc1cccc2nc(-c3ccc(-c4cccc(CNCCN(C)C)c4)cc3)[nH]c12,3.31,2.84,0.95
O=C(/C=C/c1ccc(Cl)c(Cl)c1)NC1CCN(CCCNC(=O)c2cccc(Cl)c2)CC1,6.07,6.03,7.01
Cc1nnsc1C(=O)Nc1cccc(-c2ccc(-c3nc4ccccc4[nH]3)s2)c1,1.8,1.37,-0.11
CC(C)(C(=O)Nc1ccc(N2CCC3(CCCN(CC4CC4)C3)CC2)c(Cl)c1)c1cccc(C(F)(F)F)c1,0.2,-0.12,1.72
CCc1ccc(CN2CCC(C(=O)Nc3ccc(-c4nc5ccccc5[nH]4)cc3)CC2)o1,31.6,39.6,25.7
COC(=O)c1ccccc1COc1ccc(CC2(NC(=O)[C@H](Nc3ccc(C#N)c4ccccc34)C(C)(C)C)CCCC2)cc1,4.44,4.29,2.22
O=c1cc(NCCCNCc2cc(Cl)cc(Cl)c2OCc2ccccc2)[nH]c2ccccc12,5.54,2.83,4.41
CC1CN(Cc2ccccc2)CCN1c1ccc(NC(=O)c2ccc(F)cc2)cc1 (stereo not drawn),-1.05,-1.7,-3.4
COc1cc(CNc2ccc(N3CCCC3)cc2)cc(Cl)c1OC,-2.15,-4.72,1.78
Cc1ccc(CNC(=O)[C@H](CC(C)C)Nc2cc(C)nc(NCc3ccccc3C)n2)cc1,4.3,4.62,3.14
Cc1cc(N[C@@H](Cc2ccccc2)C(=O)Nc2ccccc2)nc(NCCc2cccs2)n1,4.14,2.39,1

SMILES,inhibition [1] [%],inhibition [2] [%],inhibition [3] [%]
O=C(NCC1CCN(Cc2cccc(C(F)(F)F)c2)C1)c1cc(-c2cccc(F)c2)cs1 (stereo not drawn),5.58,5.35,5.45
CC(C)N(C(=O)CSc1nc2cc(Cl)ccc2c(=O)n1Cc1ccccc1)C(C)C,0.98,2.14,0.05
Cc1cc(N[C@@H](Cc2ccccc2)C(=O)NCc2cccc(F)c2)nc(NCCOc2ccccc2)n1,4.2,-1.41,-0.15
O=C(NCc1ccccc1)Nc1cccc(-c2cccc(-c3nc4cc(C(F)(F)F)ccc4[nH]3)c2)c1,4.49,4.71,6.02
CC(C)n1cc(CN2CCCC(C(=O)Nc3cccc(-c4cc5ccccc5[nH]4)c3)C2)cn1 (stereo not drawn),2.2,-0.11,-0.59
CCN(CC)CCN(CCN(CC)CC)c1ccc(-c2nc3cc(Cl)c(Cl)cc3[nH]2)cc1,15.8,16.3,7.03
CCOc1ccc2c(=NN=Cc3ccc(F)cc3)cc(C)[nH]c2c1,4.44,3.21,1.49
O=C(/C=C/c1ccc(C(F)(F)F)cc1)N1CCC(CCN2CCC(c3c[nH]c4ccccc34)CC2)CC1,16.8,9.28,3.39
Clc1ccc(CNCC2CCN(CC3CCCCC3)CC2)cc1Cl,-1.58,0.7,0.64
CC(C)COc1ccc(Cl)cc1Cc1nc(-c2nc3ccc(CN4CCCC4)cc3[nH]2)co1,2.58,3.58,3.07
COc1ccc(Nc2nc(N)c3cc(OC)c(OC)cc3n2)cc1OC,9.02,7.54,5.87
COc1ccc2nccc([C@H](O)CN3CCC(NCc4cc(C)c5c(c4)OCCO5)CC3)c2n1,5.84,8.31,-2.32
COc1ccc2nccc([C@@H](O)CN3CCC(NCc4ccc5c(c4)OCCO5)CC3)c2c1,6.76,5.93,0.41
O=C(Nc1ccc(-c2cccc(-c3nc4cc(F)ccc4[nH]3)c2)cc1)c1cnn2cccnc12,2.14,3.22,0.84
CC(C)C1C(O)=C(c2ccc3ccccc3c2)C(=O)N1Cc1cccc(F)c1 (stereo not drawn),6.97,7.53,8.55
CCSc1nnc(C2CCCN(CC(=O)Nc3cc(C(F)(F)F)ccc3Cl)C2)n1CC (stereo not drawn),8.8,8.79,8.67
O=C(O)C1CC(=O)N(c2ccc(Cl)cc2)C1 (stereo not drawn),-1.68,-0.45,-1.26
O=C(NC(CCCN1CCC(c2ccccc2)CC1)c1ccc(Cl)c(Cl)c1)c1cc(C(F)(F)F)cc(C(F)(F)F)c1 (stereo not drawn),2.06,1.99,1.89
O=C1NC(c2ccc(N3CCCCCC3)cc2)Nc2ccccc21 (stereo not drawn),6.32,4.82,2.21
Cc1noc(C)c1-c1cccc(CNCc2ccc(-c3cccc(-c4nc5cc(C(F)(F)F)ccc5[nH]4)c3)cc2)c1,-0.48,1.3,1.67
CN(C)C(=O)c1cc(CNCc2ccccc2)ccc1-c1cccc(CNCc2ccc(-c3ccccc3)cc2)c1,0.97,3.85,3.02
O=C(/C=C/c1ccc(Cl)c(Cl)c1)NCC1CCN(Cc2ccc(O)cc2)CC1,69.6,57.8,46.2
CN1CCN=C1c1ccc(NC(=O)Nc2ccc(C3=NCCN3C)cc2)cc1,13,7.37,5.87
CN1C(=O)C(=NN=C(S)N2CCOCC2)c2ccccc21,23.4,63.9,12.7

SMILES,inhibition [1] [%],inhibition [2] [%],inhibition [3] [%]
CCOc1ccc(OCC)c(N2CCN(CCCCNC(=O)c3ccc(NC(=O)c4ccc(Cl)cc4)cc3)CC2)c1,3.44,3.28,3.45
COc1ccc(F)cc1-c1cccc(CNC2CCN(CC3Cn4c(=O)ccc5ccc(F)c3c54)CC2)c1 (stereo not drawn),10.1,14.3,18.8
CC(=O)Nc1ccc(S(=O)(=O)Nc2ccc(Nc3nc(C)cc(N(C)C)n3)cc2)cc1,-1.06,0.57,2.61
CCCc1cc(NCC)nc(Nc2ccc(C)cc2)n1,23.6,7.16,4.06
Nc1ncc(-c2ccsc2)c2ccc(-c3cnc[nH]3)cc12,1.46,0.14,-0.37
COc1ccc(Cl)cc1N1CCN(CCCNC(=O)c2ccc(-c3nc4cc(Cl)c(Cl)cc4[nH]3)c(C)c2)CC1,1.66,0.9,1.04
COC(=O)c1c(NC(=O)c2cccc(C(F)(F)F)c2)sc2c1CCN(Cc1ccccc1)C2,1.14,5,-1.31
Cc1sc(CNCCCNc2cc(=O)c3ccccc3[nH]2)cc1Br,0.99,0.97,0.93
COc1ccc2nccc(NC(=O)OC3CCC(NCc4ccc5c(n4)NC(=O)CS5)CC3)c2c1 (stereo not drawn),4.53,4.67,3.92
CCc1ccc(-c2nc3cc(NC(=O)c4cc([N+](=O)[O-])cc([N+](=O)[O-])c4)ccc3o2)cc1,2.33,1.19,2.3
Cc1cc(N[C@@H](Cc2ccccc2)C(=O)NCCOc2ccccc2)nc(NCCc2ccc(F)cc2)n1,15.1,11.7,10.1
CCc1c(CCNCCCCCCNCCc2ccc(Br)cc2)ccc(O)c1O,-0.07,0.74,1.12
O=C(NCc1cccs1)[C@H](Cc1ccccc1)Nc1ccnc(NCCc2ccccc2)n1,-0.12,-1.06,-0.38
N#Cc1cnc2cc(-c3cnc(CNCCN4CCOCC4)s3)ccc2c1Nc1ccc(Oc2ccccc2)cc1,1.96,3.38,1.64
CC(C)n1c(C2CCN(CC3CCN(C(=O)/C=C/c4ccc(Cl)c(Cl)c4)CC3)CC2)nc2ccccc21,0.12,-1.72,-0.72
CN1CCC[C@@H](Oc2cc3c(cc2Br)CCN3C(=O)Nc2ccc(-c3ccncc3)c(Cl)c2)C1,2.29,2.77,0.42
O=C(c1cccc(-c2cccc(-c3nc4cc(C(F)(F)F)ccc4[nH]3)c2)c1)N1CCCCC1CN1CCC(O)C1 (stereo not drawn),-0.81,-0.87,-1.32
COc1cccc(-c2cccc(CNC3CCN(CC4Cn5c(=O)ccc6ccc(F)c4c65)CC3)c2)c1 (stereo not drawn),6.16,2.1,1.71
COc1ccc(-c2cc(C(=O)N[C@@H](CC3CCCCC3)C(=O)NCCN3CCCC3)ccc2O)cc1,0.33,1.9,1.32
COc1cc2nc(-c3ccc(Br)cc3)cc(N)c2cc1OC,64.2,23.6,29.1
O=C(CCc1cccnc1)Nc1cccc(-c2ccc(-c3nc4cc(C(F)(F)F)ccc4[nH]3)s2)c1,-0.82,1.89,2.16
O=C1Nc2cccc3c2C1(CCCCN1CCC(c2c(-c4ccccc4)[nH]c4ccccc24)CC1)CCC3 (stereo not drawn),3.04,2.74,-0.14
COc1ccc2nccc([C@@H](O)CN3CCC(NC(=O)c4ccc(-c5ccccc5)s4)CC3)c2c1,9.94,14.6,4.67
